Measurements as given in PubChem BioAssay (EPA / NIEHS).
Several values for one entry are separate records, joined by “and”; a condition that tells them apart may be missing. Equal entries are not always repeated. Where a structure was tested more than once in an assay, its records may differ in their call. Activity calls are given as the source filed them. Rule for the calls: active = hit-call score of the fitted dose curve at least 0.9, where 1 is the maximum; inactive = score below 0.9.

assay: ATG_TA_CIS: Attagene CIS-FACTORIAL HepG2 Assay for human TA Basal Promoter (AID 2282964); conditions: HepG2 Attagene CIS-factorial TA basal promoter reporter; actives raise or lower the signal
Experimental: ATG_CIS is a cell-based, multiplexed-readout assay that uses HepG2, a human liver cell line, with measurements taken at 24 hours after chemical dosing in a 24-well plate.ATG_TA_CIS is one of 52 assay component(s) measured or calculated from the ATG_CIS assay. It is designed to make measurements of mRNA induction, a form of inducible reporter, as detected with fluorescence intensity signals by Reverse transcription polymerase chain reaction (RT-PCR) and Capillary electrophoresis technology.Data from the assay component ATG_TA_CIS was analyzed into 1 assay endpoint. This assay endpoint, ATG_TA_CIS, was analyzed with bidirectional fitting relative to DMSO as the negative control and baseline of activity. Using a type of inducible reporter, measures of mRNA for gain or loss-of-signal activity can be used to understand the background control at the transcription factor-level as they relate to the gene . Furthermore, this assay endpoint can be referred to as a secondary readout, because this assay has produced multiple assay endpoints where this one serves a background control function. To generalize the intended target to other relatable targets, this assay endpoint is annotated to the background measurement intended target family, where the subfamily is internal marker.
Human liver HepG2 cells are transiently transfected with multiple reporter transcription units (MRTUs) in 6-well plates using FuGene 6 reagent (Roche; 3 ml FuGene/1 mg DNA). The MRTU constructs are regulated by a cis-regulating element (promoter). […] A major difference between the CIS and TRANS system is that in CIS activities of endogenous TFs are measured, whereas the TRANS assay evaluates changes in activities of exogenous, chimeric NR-Gal4 proteins. […] At the end of 24 hour incubation, total RNA was isolated using TriZol reagent (Invitrogen). The isolated RNA is then reverse-transcribed using oligo(dT) primer and Mo-MLV reverse transcriptase (Invitrogen) with DNAse I (Ambion) treatment for 30 min. The one-tenth of the produced cDNA was amplified by PCR using Taq DNA polymerase (Invitrogen) and two reporter sequence-specific primers. The PCR products were fluorescently labeled by primer extension with 6-arboxyfluorescein (6-FAM) 5'-labeled reporter sequence-specific primer (2 min at 95 C, 20 s at 68 C and 10 min at 72 C) and these products were digested with 5U of HpaI (New England Biolabs) for 2h at 37 C. The fragments were purified using Qiaquick PCR columns (Qiagen), analyzed on an ABI 3130xL genetic analyzer (Applied Biosystems) with peak positions identified by using a set of X-rhodamine (ROX)-labeled MapMarker1000 molecular weight standards (BioVentures). The raw capillary electrophoresis data was processed using Attagraph software (Attagene).

Row | SMILES | outcome | AC50
1 | C1CC2OC2CC1C1CO1 (stereo not given) | inactive | 
2 | Clc1ccc(Cl)cc1 | inactive | 
3 | O=C(NC(=O)c1cc(F)c(F)cc1Cl)Nc1cc(F)ccc1N1CCC(C(=O)O)CC1 | inactive | 
4 | CCCCCCCCCC[N+](C)(C)CCCCCCCCCC | inactive | 
5 | CCC(C)(c1ccc(O)cc1)c1ccc(O)cc1 | inactive | 60.7 µM (active)
6 | CCCCCCCCCc1ccc(O)cc1 | inactive | 
7 | CCOP(=S)(OCC)SCSC(C)(C)C | inactive | 
8 | ClC1=C(Cl)[C@]2(Cl)[C@@H]3[C@@H]4C[C@@H]([C@H]5O[C@@H]45)[C@@H]3[C@@]1(Cl)C2(Cl)Cl | inactive | 
9 | CCC(=O)O[C@H]1CC[C@H]2[C@@H]3CCC4=CC(=O)CC[C@]4(C)[C@H]3CC[C@]12C | inactive | 100 µM (active) and 129 µM (active)
10 | O=C(NC(=O)c1c(F)cccc1F)Nc1cc(Cl)c(OC(F)(F)C(F)F)c(Cl)c1 | inactive | 
11 | COS(=O)(=O)OC | inactive | 
12 | CCNc1nc(NC(C)C)nc(SC)n1 | inactive | 
13 | CCC(C)c1cc([N+](=O)[O-])cc([N+](=O)[O-])c1O (stereo not given) | inactive | 
14 | O=S(=O)(O)C(F)(F)C(F)(F)C(F)(F)C(F)(F)C(F)(F)C(F)(F)F | inactive | 
15 | C=CC(N)=O | inactive | 
16 | NS(=O)(=O)C(F)(F)C(F)(F)C(F)(F)C(F)(F)C(F)(F)C(F)(F)C(F)(F)C(F)(F)F | inactive | 
17 | Cc1cc(-c2ccc(N)c(C)c2)ccc1N | inactive | 
18 | OCC(O)CO | inactive | 

Row | SMILES | outcome | AC50
19 | Clc1ccc(C(c2ccccc2Cl)C(Cl)(Cl)Cl)cc1 (stereo not given) | inactive | 45.3 µM (active)
20 | Nn1cnnc1 | inactive | 
21 | N#Cc1ccc(N(CC(N)=O)CC(F)(F)F)cc1C(F)(F)F | inactive | 
22 | CCOCCOC(C)=O | inactive | 
23 | CC(c1ccc(O)cc1)(c1ccc(O)cc1)c1ccc(O)cc1 |  | 17.3 µM (active)
24 | C[C@]12CCC(=O)C=C1CC[C@@H]1[C@@H]2CC[C@@]2(C)[C@H]1CC[C@]2(C)O | inactive | 
25 | Cc1ccccc1[N+](=O)[O-] | inactive | 
26 | O=C(O)C(F)(F)C(F)(F)C(F)(F)C(F)(F)C(F)(F)F | inactive | 
27 | Cc1ccccc1O | inactive | 
28 | CC(C)(O)C(=O)Nc1ccc([N+](=O)[O-])c(C(F)(F)F)c1 | inactive | 
29 | CCCCCCOC(=O)c1ccccc1C(=O)OCCCCCC | inactive | 
30 | CO/C=C(/C(=O)OC)c1ccccc1COc1cccc(C(F)(F)F)n1 | inactive | 
31 | Cc1cc(O)ccc1Cl | inactive | 
32 | Cc1ccccc1CO[C@@H]1C[C@@]2(C(C)C)CC[C@]1(C)O2 | inactive | 
33 | ClC1=C(Cl)[C@]2(Cl)[C@@H]3[C@@H](Cl)[C@H]4O[C@H]4[C@@H]3C1(Cl)C2(Cl)Cl | inactive | 
34 | Oc1c(Cl)c(Cl)c(Cl)c(Cl)c1Cl | inactive | 17.1 µM (active)
35 | C[C@]12CCC(=O)C=C1CC[C@@H]1[C@@H]2CC[C@]2(C)C(=O)CC[C@@H]12 | inactive | 
36 | Cc1cccc(C)c1N | inactive | 
